Columns and labels:
Assay in all cases: PBM binding z-score (relative to random genomic background probes); higher = stronger binding; sequences stand for … in GC…GCGATTGACAGCGTAGAATGAAGG
[1] = system: FXR:RXRa (NR concentration 270 nM, RXRa partner concentration 90 nM)
Procedure, shortened: (§1)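 Binding z-scores were set against random background probes. The data came from custom Agilent 4×180K protein-binding microarrays carrying double-stranded probes with 34-nt variable regions, incubated 1 h with ligand-free nuclear receptor dimers. Partner-specific antibodies detected binding, and scanned fluorescence was regression-normalized.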

[2] = system: LXRa:RXRa (NR concentration 270 nM, RXRa partner concentration 90 nM)
Procedure, shortened: as §1

[3] = system: LXRa homodimer (NR concentration 270 nM)
Procedure, shortened: as §1

[4] = system: LXRb:RXRa (NR concentration 270 nM, RXRa partner concentration 90 nM)
Procedure, shortened: as §1

[5] = system: LXRb homodimer (NR concentration 270 nM)
Procedure, shortened: as §1

[6] = system: PPARa:RXRa (NR concentration 270 nM, RXRa partner concentration 90 nM)
Procedure, shortened: as §1

[7] = system: PPARg:RXRa (NR concentration 180 nM, RXRa partner concentration 90 nM)
Procedure, shortened: as §1

[8] = system: PPARg:RXRa 270nM:90nM, anti-RXR (NR concentration 270 nM, RXRa partner concentration 90 nM)
Procedure, shortened: as §1

[9] = system: PPARg:RXRa 30nM:10nM, anti-RXR (NR concentration 30 nM, RXRa partner concentration 10 nM)
Procedure, shortened: as §1

[10] = system: PPARg:RXRa 90nM:30nM, anti-RXR (NR concentration 90 nM, RXRa partner concentration 30 nM)
Procedure, shortened: as §1

[11] = system: PPARg:RXRa DBDmut IVT, anti-RXR (DBD mutation: RXRa K156A/R161A, NR concentration 270 nM, RXRa partner concentration 90 nM)
Procedure, shortened: as §1

[12] = system: PPARg:RXRa IVT, anti-PPARg (NR concentration 270 nM, RXRa partner concentration 90 nM)
Procedure, shortened: as §1

[13] = system: PPARg DBDmut:RXRa IVT, anti-PPARg (DBD mutation: PPARg1 K132A/R137A, NR concentration 270 nM, RXRa partner concentration 90 nM)
Procedure, shortened: as §1

[14] = system: PPARg DBDmut IVT, anti-PPARg (DBD mutation: PPARg1 K132A/R137A, NR concentration 270 nM)
Procedure, shortened: as §1

[15] = system: PPARg homodimer (NR concentration 180 nM)
Procedure, shortened: as §1

[16] = system: PXR:RXRa (NR concentration 270 nM, RXRa partner concentration 90 nM)
Procedure, shortened: as §1

[17] = system: PXR homodimer (NR concentration 270 nM)
Procedure, shortened: as §1

[18] = system: RARa:RXR (NR concentration 270 nM, RXRa partner concentration 90 nM)
Procedure, shortened: as §1

[19] = system: RARa homodimer (NR concentration 270 nM)
Procedure, shortened: as §1

[20] = system: RARb:RXRa (NR concentration 270 nM, RXRa partner concentration 90 nM)
Procedure, shortened: as §1

Sequence | PBM binding z-score [1] | PBM binding z-score [2] | PBM binding z-score [3] | PBM binding z-score [4] | PBM binding z-score [5] | PBM binding z-score [6] | PBM binding z-score [7] | PBM binding z-score [8] | PBM binding z-score [9] | PBM binding z-score [10] | PBM binding z-score [11] | PBM binding z-score [12] | PBM binding z-score [13] | PBM binding z-score [14] | PBM binding z-score [15] | PBM binding z-score [16] | PBM binding z-score [17] | PBM binding z-score [18] | PBM binding z-score [19] | PBM binding z-score [20]
ACTATTAGTAGACTTAGGGCAACCGATACGACGC | -0.142 | -0.0337 | 0.0948 | -0.377 | 0.454 | -0.25 | 1.13 | 0.419 | 0.331 | 0.394 | 0.187 | 0.601 | 0.838 | 1.02 | 0.603 | 0.0648 | 0.218 | 0.0539 | 0.917 | 0.609
GCTAGCAGGCCATTTGGGTCACTCAATGACGGGC | 0.232 | -0.126 | -0.618 | -0.0783 | -0.885 | 1.34 | 0.697 | 0.632 | -0.477 | -0.0514 | 1.95 | 2.3 | -1.31 | -1.12 | -0.589 | 0.628 | 0.0652 | 0.69 | -0.931 | 1.63
TCTTATAGATCAGCAGGTTAAGAAAGCTGGCCAA | 0.0686 | 0.24 | -0.273 | 0.335 | -0.379 | 0.481 | -0.154 | 1.43 | 2.63 | 2.09 | 1.67 | 0.0176 | 0.00144 | -0.0268 | 0.0461 | 0.161 | -0.509 | 0.109 | -0.091 | 0.115
AGTATGAGGTTAAGATCAGGGAAACAGAATACAT | 1.71 | 2.36 | 0.00803 | 1.84 | 0.314 | 3.08 | 1.76 | 1.45 | 0.773 | 1.12 | 0.462 | 1.01 | 0.752 | 1.37 | 1.32 | 1.15 | 0.499 | 1.84 | 0.731 | 1.98
ATCTCCAGGTAAAAGTTCAGTGAATCCCGAGGAT | 1.06 | 1.58 | 1.65 | 1.15 | 0.946 | 3.5 | 5.76 | 6.62 | 6.15 | 7.28 | 0.0885 | 2.31 | 1.68 | 1.01 | 1.84 | 2.4 | 1.88 | 2.14 | 1.07 | 2.6
GCGACTGGGCCAAAGCAGGTTACCATAAGGTTGG | -0.0779 | -0.533 | -0.738 | -0.554 | -1.58 | 0.468 | 0.648 | 0.456 | -0.481 | 0.0774 | 2.12 | 1.67 | -1.03 | -0.738 | -0.482 | -0.203 | -0.655 | 0.347 | -0.649 | -0.0107
GATACAGGGTCAAGGCCAGAGGACGCGTATTGAT | 6.78 | 4.13 | -0.101 | 3.54 | -0.0333 | 5.49 | 6.03 | 5.55 | 2.01 | 4.12 | 2.29 | 3.97 | 0.837 | 0.968 | 2.75 | 3.68 | 0.296 | 4.56 | 1.16 | 4.44
TAACCTAGGTCATTGGGCCAGTATAGTACGCATC | 5.13 | 4.92 | 2.81 | 3.43 | 0.934 | 4.54 | 4.87 | 4.88 | 1.89 | 3.88 | 4.7 | 5.03 | 1.2 | 0.368 | 1.68 | 2.09 | 0.379 | 2.92 | 0.714 | 3.88
CGAACTAGGTCAAGGACAGTCAATCTCCGCACGC | 3.39 | 2.64 | 0.323 | 1.57 | -0.248 | 4.76 | 7.58 | 6.42 | 3.9 | 5.59 | 8.01 | 8.24 | 1.66 | 1.8 | 1.37 | 1.25 | 0.00572 | 2.09 | 0.256 | 4.08
TGAATGAGGTTAAAGACCAGGGAACGTGGCGTCG | 2.78 | 2.16 | -0.15 | 1.26 | 0.1 | 3.51 | 3.08 | 4.46 | 2.42 | 4.02 | 1.75 | 2.7 | 1.19 | 0.401 | 0.683 | 1.08 | -0.0383 | 2.17 | 0.0679 | 1.84
GCTATTAGTTGAGAGGGCAACCGAATGATTCTCG | 0.249 | 0.428 | 0.355 | 0.434 | -0.23 | 1.38 | 1.03 | 2.25 | 0.553 | 1.53 | 0.549 | 0.28 | 0.117 | -0.0279 | 0.87 | 0.651 | -0.0553 | 0.826 | 0.278 | 1.4
TCTCGGAGGACACGAAGGTCAGAGTTTTCCAGAG | 1.18 | 0.932 | 0.497 | 1.22 | -0.785 | 1.81 | 0.436 | 1.67 | 2.25 | 1.87 | 1.44 | 1.35 | -0.952 | -0.619 | 1.53 | 2 | 1.37 | 2.07 | 0.114 | 3.32
GATACAGGGTCACCTAGAGGCCAGAGTATGGAAA | 6.92 | 4.72 | -0.102 | 3.99 | -0.035 | 5.79 | 6.93 | 6.02 | 2.71 | 4.91 | 2.73 | 4.97 | 2.46 | 1.14 | 3.21 | 4.54 | 0.0767 | 6.04 | 0.306 | 4.56
TCATATAGGTAATACGGGTGAAAGTCGGCATCTA | 0.703 | 0.697 | 0.104 | 0.839 | 0.196 | 1.79 | 1.31 | 2.56 | 3.81 | 3.07 | 3.97 | 3.5 | 0.9 | 0.874 | 0.552 | 0.662 | 0.363 | 1.01 | 1.49 | 0.495

Source: the supplement of paper PMC6555819
